Assay results from PubChem BioAssay AID1159580 (chemical genetic matrix, 2015).
Hit rate of the full screen: of about 5,500 compounds, about 2,000 (36%) were called active. About 18% were inconclusive and are not listed. No stated cut-off is given here; in the data, active means normalized growth mostly below about 0.91 (no sharp cut-off); inconclusive means no clear call, values can overlap the other calls; inactive means mostly above about 0.92. This is one part of the list.

Assay: chemical genetic growth profiling, strain panel (AID 1159580);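 further: tested at 20 µM; growth read once vehicle control cultures reached saturation at 30 °C; 1 = growth at the plate median or of vehicle wells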
Conditions: growth OD
[1] = S. cerevisiae deletion strains, locus YAL013W, strain DEP1, stronger effect = lower value
[2] = S. cerevisiae deletion strains, locus YBR229C, strain ROT2, stronger effect = lower value
[3] = S. cerevisiae deletion strains, locus YCL061C, strain MRC1, stronger effect = lower value
[4] = S. cerevisiae deletion strains, locus YDL101C, strain DUN1, stronger effect = lower value
[5] = S. cerevisiae deletion strains, locus YDR150W, strain NUM1, stronger effect = lower value
[6] = S. cerevisiae deletion strains, locus YEL061C, strain CIN8, stronger effect = lower value
[7] = S. cerevisiae deletion strains, locus YGR078C, strain PAC10, stronger effect = lower value
[8] = S. cerevisiae deletion strains, locus YHR030C, strain SLT2, stronger effect = lower value
[9] = S. cerevisiae deletion strains, locus YHR087W, strain rtc3, stronger effect = lower value
[10] = S. cerevisiae deletion strains, locus YJR043C, strain POL32, stronger effect = lower value
[11] = S. cerevisiae deletion strains, locus YJR075W, strain HOC1, stronger effect = lower value
[12] = S. cerevisiae deletion strains, locus YLR039C, strain RIC1, stronger effect = lower value
[13] = S. cerevisiae deletion strains, locus YLR058C, strain SHM2 (second series), stronger effect = lower value
[14] = S. cerevisiae deletion strains, locus YLR085C, strain ARP6, stronger effect = lower value
[15] = S. cerevisiae deletion strains, locus YLR262C, strain YPT6, stronger effect = lower value
[16] = S. cerevisiae deletion strains, locus YML094W, strain GIM5, stronger effect = lower value
[17] = S. cerevisiae deletion strains, locus YMR219W, strain ESC1, stronger effect = lower value
[18] = S. cerevisiae deletion strains, locus YNL128W, strain TEP1, stronger effect = lower value
[19] = S. cerevisiae deletion strains, locus YNL153C, strain GIM3, stronger effect = lower value
[20] = S. cerevisiae deletion strains, locus YNL298W, strain CLA4 (second series), stronger effect = lower value
[21] = S. cerevisiae deletion strains, locus YNL322C, strain KRE1, stronger effect = lower value
[22] = S. cerevisiae deletion strains, locus YNR030W, strain Alg12, stronger effect = lower value
[23] = S. cerevisiae deletion strains, locus YPL055C, strain LGE1, stronger effect = lower value
[24] = S. cerevisiae deletion strains, locus YPL241C, strain CIN2, stronger effect = lower value
[25] = S. cerevisiae deletion strains, locus YPR135W, strain CTF4, stronger effect = lower value
[26] = S. cerevisiae strains, strain wild type, stronger effect = lower value

Measured: normalized growth

Cn1c(CSCC(=O)Nc2ccccc2)n[nH]c1=S
inactive: [1] 1.01 | [2] 1.01 | [3] 1.02 | [4] 1.02 | [5] 1.02 | [6] 1 | [7] 0.999 | [8] 1.09 | [9] 1.01 | [10] 1.02 | [11] 0.991 | [12] 1 | [13] 1 | [14] 0.966 | [15] 1.01 | [16] 0.994 | [17] 0.993 | S. cerevisiae deletion strains, locus YMR263W, strain SAP30, stronger effect = lower value 1.02 | [18] 0.994 | [19] 1.02 | [20] 1.03 | [21] 0.99 | [22] 1 | [23] 1.03 | [24] 1 | [25] 1.07 | [26] 0.981

O=C(CSCc1csc2ccccc12)Nc1ccc(F)c(Cl)c1
inactive: S. cerevisiae deletion strains, locus YAR019C, strain CDC15, stronger effect = lower value 0.978 | S. cerevisiae deletion strains, locus YBL105C, strain PKC1, stronger effect = lower value 0.977 | S. cerevisiae deletion strains, locus YBR135W, strain CKS1, stronger effect = lower value 0.973 | S. cerevisiae deletion strains, locus YBR136W, strain MEC1, stronger effect = lower value 0.981 | S. cerevisiae deletion strains, locus YBR160W, strain CDC28, stronger effect = lower value 0.974 | S. cerevisiae deletion strains, locus YDL017W, strain CDC7, stronger effect = lower value 0.98 | S. cerevisiae deletion strains, locus YDL028C, strain MPS1, stronger effect = lower value 0.982 | [4] 0.999 | S. cerevisiae deletion strains, locus YDL108W, strain KIN28, stronger effect = lower value 0.973 | S. cerevisiae deletion strains, locus YDL132W, strain cdc53, stronger effect = lower value 0.982 | S. cerevisiae deletion strains, locus YDL214C, strain PRR2, stronger effect = lower value 0.885 | S. cerevisiae deletion strains, locus YDR052C, strain DBF4, stronger effect = lower value 0.99 | S. cerevisiae deletion strains, locus YDR054C, strain cdc34, stronger effect = lower value 0.97 | S. cerevisiae deletion strains, locus YDR226W, strain ADK1, stronger effect = lower value 0.986 | S. cerevisiae deletion strains, locus YDR477W, strain SNF1, stronger effect = lower value 0.909 | S. cerevisiae deletion strains, locus YER123W, strain YCK3, stronger effect = lower value 0.884 | S. cerevisiae deletion strains, locus YER133W, strain GLC7, stronger effect = lower value 0.921 | S. cerevisiae deletion strains, locus YFL009W, strain cdc4, stronger effect = lower value 0.978 | S. cerevisiae deletion strains, locus YFL029C, strain CAK1, stronger effect = lower value 0.975 | S. cerevisiae deletion strains, locus YFR003C, strain YPI1, stronger effect = lower value 0.978 | S. cerevisiae deletion strains, locus YFR019W, strain FAB1, stronger effect = lower value 0.93 | S. cerevisiae deletion strains, locus YFR028C, strain CDC14, stronger effect = lower value 0.975 | S. cerevisiae deletion strains, locus YGR040W, strain KSS1, stronger effect = lower value 0.917 | S. cerevisiae deletion strains, locus YGR052W, strain FMP48, stronger effect = lower value 0.925 | S. cerevisiae deletion strains, locus YGR092W, strain DBF2, stronger effect = lower value 0.878 | S. cerevisiae deletion strains, locus YHR079C, strain IRE1, stronger effect = lower value 0.858 | S. cerevisiae deletion strains, locus YHR082C, strain KSP1, stronger effect = lower value 0.896 | S. cerevisiae deletion strains, locus YHR205W, strain SCH9, stronger effect = lower value 0.845 | S. cerevisiae deletion strains, locus YIL147C, strain SLN1, stronger effect = lower value 0.984 | S. cerevisiae deletion strains, locus YJL095W, strain BCK1, stronger effect = lower value 0.877 | S. cerevisiae deletion strains, locus YJL128C, strain PBS2, stronger effect = lower value 0.946 | S. cerevisiae deletion strains, locus YJL157C, strain FAR1, stronger effect = lower value 0.875 | S. cerevisiae deletion strains, locus YJR016C, strain ILV3, stronger effect = lower value 0.972 | S. cerevisiae deletion strains, locus YJR066W, strain TOR1 (second series), stronger effect = lower value 0.893 | S. cerevisiae deletion strains, locus YJR066W, strain TOR1, stronger effect = lower value 0.889 | S. cerevisiae deletion strains, locus YKL048C, strain ELM1, stronger effect = lower value 0.952 | S. cerevisiae deletion strains, locus YKL067W, strain YNK1, stronger effect = lower value 0.897 | S. cerevisiae deletion strains, locus YKL101W, strain HSL1, stronger effect = lower value 0.89 | S. cerevisiae deletion strains, locus YKL193C, strain SDS22, stronger effect = lower value 0.977 | S. cerevisiae deletion strains, locus YKL203C, strain TOR2, stronger effect = lower value 0.96 | S. cerevisiae deletion strains, locus YLR133W, strain CKI1, stronger effect = lower value 0.899 | S. cerevisiae deletion strains, locus YLR403W, strain SFP1, stronger effect = lower value 0.889 | S. cerevisiae deletion strains, locus YML070W, strain DAK1, stronger effect = lower value 0.849 | S. cerevisiae deletion strains, locus YMR001C, strain CDC5, stronger effect = lower value 0.977 | S. cerevisiae deletion strains, locus YMR205C, strain PFK2 (second series), stronger effect = lower value 0.904 | S. cerevisiae deletion strains, locus YMR277W, strain FCP1, stronger effect = lower value 0.978 | S. cerevisiae deletion strains, locus YNL006W, strain LST8, stronger effect = lower value 0.978 | S. cerevisiae deletion strains, locus YNL020C, strain ARK1, stronger effect = lower value 0.887 | S. cerevisiae deletion strains, locus YNL161W, strain CBK1, stronger effect = lower value 0.977 | S. cerevisiae deletion strains, locus YNL183C, strain NPR1, stronger effect = lower value 0.879 | S. cerevisiae deletion strains, locus YNL207W, strain RIO2, stronger effect = lower value 0.974 | S. cerevisiae deletion strains, locus YNL222W, strain SSU72, stronger effect = lower value 0.966 | S. cerevisiae deletion strains, locus YNL307C, strain MCK1 (second series), stronger effect = lower value 0.877 | S. cerevisiae deletion strains, locus YOL078W, strain AVO1, stronger effect = lower value 0.979 | S. cerevisiae deletion strains, locus YOL136C, strain PFK27, stronger effect = lower value 0.843 | S. cerevisiae deletion strains, locus YOR061W, strain CKA2, stronger effect = lower value 0.895 | S. cerevisiae deletion strains, locus YOR119C, strain RIO1, stronger effect = lower value 0.965 | S. cerevisiae deletion strains, locus YOR231W, strain MKK1, stronger effect = lower value 0.814 | S. cerevisiae deletion strains, locus YOR329C, strain SCD5, stronger effect = lower value 0.982 | S. cerevisiae deletion strains, locus YPL031C, strain PHO85, stronger effect = lower value 0.906 | S. cerevisiae deletion strains, locus YPL153C, strain RAD53, stronger effect = lower value 0.897 | S. cerevisiae deletion strains, locus YPL204W, strain HRR25, stronger effect = lower value 0.907 | S. cerevisiae deletion strains, locus YPL209C, strain IPL1, stronger effect = lower value 0.973 | S. cerevisiae deletion strains, locus YPR025C, strain CCL1, stronger effect = lower value 0.975 | S. cerevisiae deletion strains, locus YPR106W, strain ISR1, stronger effect = lower value 0.961 | S. cerevisiae deletion strains, locus YPR111W, strain DBF20, stronger effect = lower value 0.952 | S. cerevisiae deletion strains, strain NNK1, stronger effect = lower value 0.956 | S. cerevisiae deletion strains, strain TSCII, stronger effect = lower value 0.977
active: [8] 0.821 | S. cerevisiae deletion strains, locus YLR113W, strain HOG1, stronger effect = lower value 0.68 | S. cerevisiae deletion strains, locus YPL256C, strain CLN2, stronger effect = lower value 0.754

O=C(CSCc1c(F)cccc1Cl)Nc1ccc(F)c(Cl)c1
active: [1] 0.883 | [2] 0.834 | [3] 0.869 | [6] 0.881 | [7] 0.872 | S. cerevisiae deletion strains, locus YGR229C, strain SMI1, stronger effect = lower value 0.913 | [8] 0.194 | [9] 0.811 | S. cerevisiae deletion strains, locus YJL187C, strain SWE1, stronger effect = lower value 0.875 | [10] 0.909 | [11] 0.794 | S. cerevisiae deletion strains, locus YKL190W, strain CNB1, stronger effect = lower value 0.802 | [12] 0.607 | [13] 0.908 | [14] 0.561 | [15] 0.595 | [16] 0.826 | [17] 0.891 | [20] 0.773 | [22] 0.752 | [23] 0.75 | [24] 0.781 | [25] 0.441 | [26] 0.87
inactive: [4] 0.956 | [5] 0.83 | [18] 0.928 | [19] 0.935 | [21] 0.946 | S. cerevisiae deletion strains, locus YOL006C, strain TOP1, stronger effect = lower value 0.953
